The source of these data is PubChem BioAssay.

SMILES strings stand for the structures. Results filed as inconclusive are left out. Activity calls are given as the source filed them.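 Rule for the calls, unless noted: active = growth inhibition above 25% in both replicates, a cutoff set 3 SD above the mean; inconclusive = above 25% in only one replicate; inactive = the rest.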

Experiment [1] can be described thus: HUVEC growth inhibition – cell-based, human, primary screen (AID 575;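 active = viability at or below 30% in both replicate assays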;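 note: 100% = median of untreated cell wells with 0.1% DMSO on each plate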). To be noted: HUVEC proliferation, CellTiter-Glo luminescence, 72 h; at 10 µM; stronger effect = lower value.
Experiment [2] can be described thus: growth inhibitors of H69AR lung tumor, primary screen, human, duplicate replicates (AID 580;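 active = viability at or under a set limit in both replicates, limit being median viability minus 3 SD, cut at about 48% in these data, passing the limit was not always enough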;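 note: 100% = mean luminescence of untreated wells and 0% = no signal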). To be noted: H69AR lung tumor cells viability, ATP luminescence, 72 h; at 10 µM; stronger effect = lower value.
The nature of experiment [3]: reversal of MRP1-mediated doxorubicin resistance, pilot screen, H69AR cells, doxorubicin co-treatment (AID 601;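 active = viability loss from added drug above about 55%, and viability with drug at most 40%, in both replicates, limit read from the data, passing the limit was not always enough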). To be noted: CellTiter-Glo, 72 h, at 10 µM; for differential viability (reversal): stronger effect = higher value. (In general: In ATP-based viability assays light output follows the ATP content of the culture.)
Experiment [4] can be described thus: 384-well plate pilot, post-Golgi transport modulator project, inhibition of yeast transport mutant growth (AID 636; in the data active = inhibition above about 31%). To be noted: absorbance 615 nm, about 18 h, stronger effect = higher value.
Experiment [5] can be described thus: growth suppression of yeast trafficking mutant, preliminary HTS, modulators of trafficking downstream of Golgi apparatus project, 1536-format plate, OD 615 nm (AID 637; in the data active = inhibition above about 30%). To be noted: yeast transport mutant growth, absorbance 615 nm, 18 h; stronger effect = higher value.
The nature of experiment [6]: OD615 S. cerevisiae growth inhibition, permissive medium, pilot counter-assay, permissive growth control for S. cerevisiae lifespan shortening project (AID 705). To be noted: OD615, 24 h, at 10 µM, stronger effect = higher value.
Experiment [7] can be described thus: Restrictive medium S. cerevisiae growth inhibition, OD615, pilot screen of yeast lifespan reduction project, restrictive growth control (AID 706;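 active = growth inhibition above a set limit, 3 SD over mean compound inhibition, in both replicates, cut at about 43% in these data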;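 note: modified DeaD lifespan yeast strain shifted to restrictive glucose medium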). To be noted: OD615, 48 h, at 10 µM, stronger effect = higher value.
The nature of experiment [8]: viability gain of MRP-1-high H69AR cells under doxorubicin, pilot screen, MRP-1 activator project, CellTiter-Glo, duplicate (AID 807;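 active = viability increase at or above a cutoff of the median across tested compounds plus 3 SD, cut at about 8.5% in these data, passing the limit was not always enough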;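 note: compound pretreatment 18-22 h then 72 h combined with doxorubicin; 0% = doxorubicin alone and 100% = vehicle without doxorubicin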). To be noted: H69AR viability with doxorubicin, CellTiter-Glo luminescence; at 10 µM; stronger effect = higher value.
The nature of experiment [9]: growth suppression of beta-catenin knockout HCT116, pilot screen, human colon tumor cells (AID 823;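 active = cell viability at or below a set limit in both duplicate runs, the limit being the all-compound median minus 4 SD, cut at about 23% in these data, passing the limit was not always enough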;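 note: 0% = wells killed by 20 µM Hyamine and 100% = untreated DMSO cell wells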). To be noted: CellTiter-Glo, 60 h, at 10 µM, stronger effect = lower value.
The nature of experiment [10]: inhibitors of the yeast RAM network, pilot screen, dse1pr::URA3 reporter, 5-FOA selection (AID 869;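 active = inhibition over a set limit, the all-compound mean plus 3 SD, in both replicate runs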;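 note: 0% = DMSO wells with no growth and 100% = 10 µM 1-NA-PP1 with full growth; RAM network block rescues cells from 5-FOA so hits raise OD615 growth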). To be noted: S. cerevisiae dse1pr::URA3 5-FOA growth, OD615, 2 d; at 10 µM; stronger effect = higher value; strain carries analog-sensitive mutant Cbk1 kinase.
A short description of experiment [11]: RAM signaling pathway blockade in yeast – S. cerevisiae, Pdr1DBD-CYC8 efflux-inhibited sensitized strain, primary screen (AID 1298;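 active = RAM network inhibition above 8.4% in each of two replicates, 3 SD over the compound average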;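 note: 0% = DMSO untreated cells without growth and 100% = 10 µM 1-NA-PP1 full growth; higher means more yeast growth rescued from 5-FOA killing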). To be noted: S. cerevisiae cbk1-as DSE1-URA3 strain, 5-FOA growth OD615, 2 d; at 50 µM; stronger effect = higher value.
Experiment [12] can be described thus: growth suppression of PTEN-deleted HCT116, pilot screen, cell-based, HCT116 clonal line, CellTiter-Glo (AID 824;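 active = viability at or below 27.92% in each of two runs, the all-compound median minus 4 SD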;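 note: 0% = 20 µM Hyamine control and 100% = vehicle cell control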). To be noted: 60 h, at 10 µM, stronger effect = lower value.
Setting [13] is: H69AR cells + 2 uM doxorubicin, measured here: viability with 2 uM doxorubicin, stronger effect = lower value.
[14] abbreviates: H69AR cells, compound alone cytotoxicity.

For orientation: viability means a read-out of living cells in per cent, often relative to untreated cells. As usually defined, the inhibition is the drop in the measured response relative to a control, in per cent. As to `N#Cc1nc(-c2ccc(Cl)cc2)oc1NCCc1ccccn1`, the viability in experiment [1] is 102% (inactive); in experiment [2], 104% (inactive); in [3] (setting [13]), 96%; in experiment [3] (setting [14]) it was 104%; in experiment [9] it was 97.3% (inactive). In experiment [3] (H69AR cells + 2 uM doxorubicin), the differential viability (reversal) was 7.66% (inactive). The inhibition was 0.39% (inactive) in [4], 5.4% (inactive) in [5] and 1.07% (inactive) in experiment [10]. The growth inhibition in experiment [6] is 1% (inactive); in experiment [7], 0.83% (inactive). For the same compound, in [8], the viability increase was -0.49% (inactive). Moreover, the RAM network inhibition in experiment [11] was 7.29% (inactive).

Take `COC(=O)C1CCN(C(=O)CSc2nnc(-c3ccncc3)o2)CC1`: the viability in experiment [1] is 101% (inactive); in experiment [2], 81.8% (inactive); in [3] (setting [13]) it was 89%; in [3] (setting [14]), 81.8%; in experiment [9] it was 102% (inactive); in experiment [12], 102% (inactive). The differential viability (reversal) in [3] (H69AR cells + 2 uM doxorubicin) was -7.18% (inactive). The figures for the inhibition in [4], in [5] and in experiment [10] were 1.43% (inactive), 19.1% (inactive) and 1.91% (inactive), respectively. Besides, the growth inhibition is -0.605% (inactive) in experiment [6] and -6.21% (inactive) in experiment [7]. Besides, the viability increase in experiment [8] was 1.44% (inactive). Besides, the RAM network inhibition in experiment [11] is -1.1% (inactive).

For the compound `COc1cc2[nH]c(=O)n(CCCCCC(=O)NCCCN3CCCC3=O)c(=O)c2cc1OC`, the viability in experiment [1] is 103% (inactive); in [2] it was 104% (inactive); in [3] (setting [13]), 92.9%; in [3] (setting [14]) it was 104%; in [9], 103% (inactive); in [12], 104% (inactive). Besides, the differential viability (reversal) in experiment [3] (H69AR cells + 2 uM doxorubicin) was 11.6% (inactive). Also, the inhibition in [4] is -5.39% (inactive); in [5], -0.32% (inactive); in [10] it was 1.91% (inactive). Further, the growth inhibition in experiment [6] is -1.87% (inactive); in experiment [7], -4% (inactive). In experiment [8], the viability increase was 1.13% (inactive). Moreover, the RAM network inhibition in [11] is 6.37% (inactive).

On to `O=C1CC(c2ccco2)CC(O)=C1C=NCCN1CCNCC1` (stereo unspecified), for which the viability in [1] was 103% (inactive); in experiment [2], 95.6% (inactive); in experiment [3] (setting [13]), 92.3%; in experiment [3] (setting [14]), 95.6%; in experiment [9], 91% (inactive); in experiment [12] it was 101% (inactive). Also, the differential viability (reversal) in experiment [3] (H69AR cells + 2 uM doxorubicin) was 3.35% (inactive). The values for the inhibition in [4], in experiment [5] and in [10] were 0.13% (inactive), 5.56% (inactive) and 0.405% (inactive), respectively. Further, the figures for the growth inhibition in [6] and in experiment [7] were -10.2% (inactive) and 3.51% (inactive), respectively. Further, the viability increase in experiment [8] is 0.26% (inactive). Moreover, the RAM network inhibition in [11] was 1.52% (inactive).

Take `CCCCNC(=O)Nc1ccnn1C1CCCCC1`: the viability in [1] is 96.5% (inactive); in [2], 100% (inactive); in experiment [3] (setting [13]), 87.2%; in experiment [3] (setting [14]) it was 100%; in [9] it was 97.9% (inactive); in experiment [12], 90.7% (inactive). Besides, the differential viability (reversal) in experiment [3] (H69AR cells + 2 uM doxorubicin) was 13% (inactive). Further, the inhibition was -3.64% (inactive) in experiment [4], 7.14% (inactive) in [5] and -0.255% (inactive) in experiment [10]. The growth inhibition was -5.58% (inactive) in experiment [6] and -15% (inactive) in experiment [7]. In experiment [8], the viability increase is -1.77% (inactive). In addition, the RAM network inhibition in [11] was -2.79% (inactive).

For the compound `CCCCC(NC(C)=O)c1nc2ccccc2n1CCC` (stereo unspecified), the viability is 93.9% (inactive) in experiment [1]; 100% (inactive) in [2]; 89.7% in [3] (setting [13]); 100% in [3] (setting [14]); 93.6% (inactive) in [9]; 93.3% (inactive) in [12]. Moreover, the differential viability (reversal) in [3] (H69AR cells + 2 uM doxorubicin) is 10.6% (inactive). For the same compound, the inhibition is 1.32% (inactive) in [4], 7.62% (inactive) in experiment [5] and 1.44% (inactive) in [10]. The growth inhibition is -5.8% (inactive) in experiment [6] and -2.95% (inactive) in experiment [7]. Also, the viability increase in experiment [8] was -0.99% (inactive). Also, the RAM network inhibition in experiment [11] is -0.69% (inactive).

Regarding `CC(=O)Nc1nc(-c2ccccc2)nc(C)c1C(C)=O`, the viability is 103% (inactive) in experiment [1]; 94.4% (inactive) in [2]; 87.3% in experiment [3] (setting [13]); 94.4% in experiment [3] (setting [14]); 93.4% (inactive) in [9]; 99.5% (inactive) in experiment [12]. In experiment [3] (H69AR cells + 2 uM doxorubicin), the differential viability (reversal) is 7.1% (inactive). The inhibition in experiment [4] was 0.13% (inactive); in experiment [5], -2.22% (inactive); in [10] it was 0.585% (inactive). The growth inhibition in [6] was -9.85% (inactive); in experiment [7] it was -7.77% (inactive). For the same compound, the viability increase in [8] was -0.66% (inactive). In addition, in [11], the RAM network inhibition was 5.92% (inactive).

Consider `COc1ccc(C)cc1NC(=O)CNC(=O)Cn1ccc2ccccc2c1=O`, for which the viability in [1] is 112% (inactive); in [2], 92.8% (inactive); in experiment [3] (setting [13]), 85.9%; in experiment [3] (setting [14]), 92.8%; in [9], 89% (inactive); in experiment [12], 90.3% (inactive). Also, the differential viability (reversal) in experiment [3] (H69AR cells + 2 uM doxorubicin) was 6.84% (inactive). The inhibition in [4] was -1.18% (inactive); in experiment [5], 1.59% (inactive); in experiment [10] it was 1.96% (inactive). Moreover, the growth inhibition in experiment [6] is -17.2% (inactive); in experiment [7], -3.23% (inactive). The viability increase in experiment [8] is -2.41% (inactive). The RAM network inhibition in [11] is 5.68% (inactive).

With `O=c1cc(-c2ccco2)oc2ccc(Cl)cc12`, the viability in experiment [1] is 111% (inactive); in [2] it was 98.4% (inactive); in [3] (setting [13]), 85.9%; in [3] (setting [14]), 98.4%; in [9], 96.9% (inactive); in experiment [12], 98.2% (inactive). The differential viability (reversal) in experiment [3] (H69AR cells + 2 uM doxorubicin) was 12.5% (inactive). Besides, the inhibition is -2.6% (inactive) in experiment [4], 4.76% (inactive) in experiment [5] and 0.61% (inactive) in [10]. The growth inhibition is -19.4% (inactive) in experiment [6] and -2.54% (inactive) in [7]. For the same compound, the viability increase in experiment [8] was -2.08% (inactive). For the same compound, in experiment [11], the RAM network inhibition was 6.02% (inactive).

On to `CCOc1ccc(Cn2nnc(C(=O)Nc3cc(OC)cc(OC)c3)c2N)cc1`, for which the growth inhibition in [6] is -2.1% (inactive); in experiment [7], 0.885% (inactive). In experiment [8], the viability increase was -5.5% (inactive). Besides, the viability is 86% (inactive) in experiment [9] and 88% (inactive) in [12]. The RAM network inhibition in [11] is 2.46% (inactive).
